KB-V1 MDR tox: qHTS assay for MDR1-selective chemotherapeutics: Primary screen using the drug-selected MDR subline cells KB-V1; Potency, µM (highest dose often 46.1 µM), most hits filed as cytotoxic; KB-V1 MDR cells viability, CellTiter-Glo, 72 h; 400,000 tested, 3.4% active; note: nearly all actives have a fitted effect of over 60% in size
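Cells of the MDR subline KB-V1 are plated, dosed with compound at multiple concentrations, and incubated 72 h at 37 degrees C; CellTiter-Glo is then added and luminescence read after 10 min.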
HT1080-NT tox: qHTS for induction of synthetic lethality in tumor cells producing 2HG: qHTS for the HT-1080-NT fibrosarcoma cell line | HT-1080-NT fibrosarcoma viability, CellTiter-Glo ATP luminescence, 48 h | Potency, µM (top dose mostly 46.1 µM), hits mostly cytotoxic | 360,000 tested, 1.6% active | AID 686970, 2013;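 note: NT is the 2HG producing partner of a matched IDH1 knockdown line; nearly all actives have a fitted effect of over 55% in size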
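HT-1080-NT; 750 cells/well; 5% FBS RPMI; 48 h compound, 37 degrees C; CellTiter-Glo luminescence; curve fitting and curve-class assignment.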
TDP1 cell CPT: qHTS for Inhibitors of human tyrosyl-DNA phosphodiesterase 1 (TDP1): qHTS in cells in presence of CPT; AID 686979, 2013; chicken DT40 Tdp1-/-;hTDP1 cells + 20 nM CPT, ATP luminescence, 48 h; 420,000 tested, 12% active; Potency, µM (series often up to 46.2 µM), most hits filed as inhibitors; note: nearly all actives have a fitted effect of over 55% in size
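Cell growth measured by CellTiter-Glo luminescence after a minimum 48 h, 37 C compound exposure with 20 nM CPT in Tdp1-knockout DT40 cells stably expressing hTDP1, seeded 400/well; qHTS titration format.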
HT1080 IDH1KD tx: qHTS for induction of synthetic lethality in tumor cells producing 2HG: qHTS for the HT-1080-IDH1KD cell line | HT-1080 IDH1 knockdown viability, ATP luminescence, 48 h | Potency, µM (top dose mostly 46.1 µM), hits mostly cytotoxic | 360,000 tested, 2% active
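Luminescent ATP read-out (CellTiter-Glo, 10 min at room temperature) after 48 h compound exposure at 37 °C gave viability of IDH1-knockdown HT-1080 cells. Activity was normalised to DMSO and cell-free wells, then fitted as concentration-response curves.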
TDP1 cell noCPT: qHTS for Inhibitors of human tyrosyl-DNA phosphodiesterase 1 (TDP1): qHTS in cells in absence of CPT; 420,000 tested, 15% active; Potency, µM (doses to about 46.2 µM), actives largely listed as inhibitors; DT40 Tdp1-/- hTDP1 cells, no CPT, ATP luminescence, 48 h; note: nearly all actives have a fitted effect of over 55% in size
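Chicken DT40 Tdp1-/- cells stably complemented with human TDP1 were seeded at 400 cells/well with DMSO in place of 20 nM camptothecin. After compound pinning, cells grew at least 48 hr at 37 °C; viability read by CellTiter-Glo luminescence.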
KB-3-1 tox: qHTS assay for MDR1-selective chemotherapeutics: Primary screen using the parental adenocarcinoma cell KB-3-1. AID 1347075, 2019. KB-3-1 viability, CellTiter-Glo ATP luminescence, 72 h. Potency, µM (doses to about 46.1 µM), hits mostly cytotoxic. 400,000 tested, 1.4% active; note: nearly all actives have a fitted effect of over 60% in size
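Parental KB-3-1 viability, qHTS format: 72 h compound exposure, 37 °C; CellTiter-Glo; media-only wells and DMSO plates as controls; concentration-effect fits on corrected data.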
A number is an active result; ! = a repeat was not active. In the library only some 19% were active in any assay of this set; here they are far more common. Calls come from the whole dose curve; as a rule, active = well fitted curve in the direction sought with a large enough effect; inconclusive = small, poorly fitted or top-dose-only effect, or another doubt; inactive = no such curve, though single readings can be large; an effect the other way counts as inactive or inconclusive.

Screening Cc1cccc(C)c1C(O)c1ncc(-c2ccccc2C(F)(F)F)[nH]1 (stereo unspecified) returned KB-V1 MDR tox inactive, HT1080-NT tox inactive, TDP1 cell CPT inactive, HT1080 IDH1KD tx inactive, TDP1 cell noCPT inconclusive and KB-3-1 tox inactive.
`COC(=O)c1cccc(NC(=O)C23CC4CC(C2)CC(n2cncn2)(C4)C3)c1` gave KB-V1 MDR tox 21µM, HT1080-NT tox inactive, TDP1 cell CPT inactive, HT1080 IDH1KD tx inactive, TDP1 cell noCPT inactive and KB-3-1 tox inactive.
O=C(Nc1ccc(F)cc1)c1nc[nH]c1C(=O)Nc1ccc([N+](=O)[O-])cc1 was read as KB-V1 MDR tox inactive, HT1080-NT tox inactive, TDP1 cell CPT inconclusive, HT1080 IDH1KD tx inactive, TDP1 cell noCPT 15µM and KB-3-1 tox inconclusive.
For Cc1cc(Cl)c(OCCCNCc2ccccc2)c(Br)c1 the results were KB-V1 MDR tox inconclusive, HT1080-NT tox inactive, TDP1 cell CPT inconclusive, HT1080 IDH1KD tx inactive, TDP1 cell noCPT 18.4µM and KB-3-1 tox inconclusive.
Screening COc1cccc(NC(=O)CCSc2nnc3scc(-c4ccccc4)n23)c1 returned KB-V1 MDR tox inconclusive, HT1080-NT tox inactive, TDP1 cell CPT inactive, HT1080 IDH1KD tx inactive, TDP1 cell noCPT inactive and KB-3-1 tox inactive.
`CC1CCCCN1C(=O)CSc1nc2ccccc2n1CC(=O)N1CCc2ccccc21` (stereo unspecified) gave KB-V1 MDR tox inactive, HT1080-NT tox inactive, TDP1 cell CPT inconclusive, HT1080 IDH1KD tx inconclusive, TDP1 cell noCPT inconclusive and KB-3-1 tox inactive.
CN1/C(=C/c2cccc[n+]2C)Sc2ccccc21 was read as KB-V1 MDR tox inactive, HT1080-NT tox inconclusive, TDP1 cell CPT 0.58µM, HT1080 IDH1KD tx inconclusive, TDP1 cell noCPT 0.33µM and KB-3-1 tox 1.5µM.
O=C(Cn1nc(C(=O)O)c2ccccc2c1=O)Nc1cc(S(=O)(=O)N2CCOCC2)ccc1Cl was read as KB-V1 MDR tox inactive, HT1080-NT tox inactive, TDP1 cell CPT inactive, HT1080 IDH1KD tx inactive, TDP1 cell noCPT inactive and KB-3-1 tox inconclusive.
CCCn1c(C)cc(C(=O)COc2ncnc3sccc23)c1C was read as KB-V1 MDR tox inactive, HT1080-NT tox inactive, TDP1 cell CPT inconclusive, HT1080 IDH1KD tx inconclusive, TDP1 cell noCPT inconclusive and KB-3-1 tox inconclusive.
`CC(C)OC(=O)C(=O)NNc1ccccc1` gave KB-V1 MDR tox inactive, HT1080-NT tox 7.3µM, TDP1 cell CPT inactive, HT1080 IDH1KD tx 9.2µM, TDP1 cell noCPT inactive and KB-3-1 tox inconclusive.
For COc1ccc(OC)c(C(=O)CCCCC(=O)c2cc(OC)ccc2OC)c1 the results were KB-V1 MDR tox inconclusive, HT1080-NT tox inactive, TDP1 cell CPT inconclusive, HT1080 IDH1KD tx inactive, TDP1 cell noCPT 18.4µM and KB-3-1 tox inactive.
For Cc1ccc(/C=C/C(=O)Nc2ccc([N+](=O)[O-])cc2)o1 the results were KB-V1 MDR tox inactive, HT1080-NT tox inactive, TDP1 cell CPT inconclusive, HT1080 IDH1KD tx inactive, TDP1 cell noCPT inconclusive and KB-3-1 tox inactive.
For Cc1ccc(C(=O)Nc2cccc(S(=O)(=O)N3CCCCC3)c2)cc1[N+](=O)[O-] the results were KB-V1 MDR tox inconclusive, HT1080-NT tox inactive, TDP1 cell CPT 16µM, HT1080 IDH1KD tx inactive, TDP1 cell noCPT inconclusive and KB-3-1 tox 21µM.
CCn1c(CNC(=O)c2ccccc2F)nnc1SCC(=O)Nc1nncs1 was read as KB-V1 MDR tox inactive, HT1080-NT tox inactive, TDP1 cell CPT inactive, HT1080 IDH1KD tx inactive, TDP1 cell noCPT inactive and KB-3-1 tox inactive.
CCOC(=O)C(=O)NNc1ccc(Cl)cc1 was read as KB-V1 MDR tox inactive, HT1080-NT tox 3.7µM, TDP1 cell CPT inactive, HT1080 IDH1KD tx 4.1µM, TDP1 cell noCPT inactive and KB-3-1 tox inactive.
CCOC(=O)N1CCC(NC(=O)c2cnn(-c3ccc(C)cc3)c2C2CCN(C(=O)OC(C)(C)C)CC2)CC1 was read as KB-V1 MDR tox inconclusive, TDP1 cell CPT 21µM, TDP1 cell noCPT inconclusive and KB-3-1 tox inactive.
For COc1ccc(OC)c(N=Cc2c(O)c3ccccc3oc2=O)c1 the results were KB-V1 MDR tox inactive, HT1080-NT tox inactive, TDP1 cell CPT inconclusive, HT1080 IDH1KD tx inactive, TDP1 cell noCPT inconclusive and KB-3-1 tox inactive.
For Cc1ccc(-c2nc(NC(=O)CSc3ccc4ccccc4n3)ns2)cc1 the results were KB-V1 MDR tox inactive, HT1080-NT tox inactive, TDP1 cell CPT 15µM!, HT1080 IDH1KD tx inactive, TDP1 cell noCPT inconclusive and KB-3-1 tox inactive.
O=C(c1cccs1)c1c[nH]cc1-c1ccccc1 was read as KB-V1 MDR tox inactive, HT1080-NT tox inactive, TDP1 cell CPT inactive, HT1080 IDH1KD tx inactive, TDP1 cell noCPT inactive and KB-3-1 tox inactive.
For CCc1ccccc1NC(=O)CN1CCN(CC(=O)Nc2cc(C)ccc2OC)CC1 the results were KB-V1 MDR tox inactive, HT1080-NT tox inactive, TDP1 cell CPT inconclusive, HT1080 IDH1KD tx inactive, TDP1 cell noCPT 6.51µM and KB-3-1 tox inactive.
For CCOC(=O)C1(CCOc2ccccc2)CCN(Cc2ccc(F)c(OC)c2)CC1 the results were KB-V1 MDR tox inconclusive, HT1080-NT tox inconclusive, TDP1 cell CPT inconclusive, HT1080 IDH1KD tx inconclusive, TDP1 cell noCPT 6.51µM and KB-3-1 tox inactive.
For CSCCC(NC(=O)c1ccco1)C(=O)NCC(c1ccccc1)N(C)C (stereo unspecified) the results were KB-V1 MDR tox inactive, HT1080-NT tox inactive, TDP1 cell CPT inactive, HT1080 IDH1KD tx inactive, TDP1 cell noCPT inactive and KB-3-1 tox inactive.
Screening COc1ccc(-c2nc(CS(=O)CC(=O)N3CCOCC3)c(C)o2)cc1OC (stereo unspecified) returned KB-V1 MDR tox inactive, HT1080-NT tox inactive, TDP1 cell CPT inactive, HT1080 IDH1KD tx inactive, TDP1 cell noCPT inactive and KB-3-1 tox inactive.
Screening O=C(NC1CCCCC1)C(c1ccccc1F)n1c(=O)c(-c2cc3ccccc3[nH]2)nc2ccccc21 (stereo unspecified) returned KB-V1 MDR tox inconclusive, HT1080-NT tox inactive, TDP1 cell CPT inconclusive, HT1080 IDH1KD tx inconclusive, TDP1 cell noCPT 14.6µM and KB-3-1 tox inconclusive.
CCOc1ccc2nc(N/C(N)=N/S(=O)(=O)c3ccc(C)cc3)nc(C)c2c1 was read as KB-V1 MDR tox inactive, HT1080-NT tox inactive, TDP1 cell CPT inconclusive, HT1080 IDH1KD tx inactive, TDP1 cell noCPT inconclusive and KB-3-1 tox inactive.
`CCc1cccc(CC)c1NC(=O)C1CN(S(=O)(=O)c2ccccc2)CCN1S(=O)(=O)c1ccccc1` (stereo unspecified) gave KB-V1 MDR tox inactive, HT1080-NT tox inactive, TDP1 cell CPT inconclusive, HT1080 IDH1KD tx inactive, TDP1 cell noCPT inconclusive and KB-3-1 tox inactive.
`CCOC(=O)N1CCc2c(sc(NC(=O)CN(CC)CC)c2C#N)C1` gave KB-V1 MDR tox inactive, HT1080-NT tox inactive, TDP1 cell CPT inactive, HT1080 IDH1KD tx inactive, TDP1 cell noCPT inconclusive and KB-3-1 tox inactive.

High-throughput results as filed in PubChem.
